Screening data as filed in PubChem.
Hits are enriched below; roughly 0.64% of the tested compounds scored in any of these assays.
TRb SRC2 PPI: qHTS for Inhibitors of the Interaction of Thyroid Hormone Receptor and Steroid Receptor Coregulator 2. AID 1469, 2008. Potency, µM (series often up to 106 µM), actives largely listed as inhibitors. Thyroid hormone receptor beta (Homo sapiens), P10828. TRbeta-SRC2 peptide binding, fluorescence polarization; receptor liganded with 1 µM T3. 280,000 tested, 0.065% active; also: nearly all actives have a fitted effect of over 50% in size
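Polarization signal, normalized between peptide-alone and full complex controls, measured compound effects on T3-liganded human TRb LBD (0.6 uM) binding 20 nM Texas Red SRC2 peptide after 5 hr.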
RECQ1 inh-1: qHTS Assay for Inhibitors of RecQ-Like Dna Helicase 1 (RECQ1); ATP-dependent DNA helicase Q1 (Homo sapiens), P46063; RECQ1 DNA unwinding, red fluorescence kinetic read; Potency, µM (highest dose often 57.3 µM), actives largely listed as inhibitors; 240,000 tested, 0.54% active; also: nearly all actives have a fitted effect of over 30% in size
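50 nM RECQ1T1 preincubated 15 min with compound in Tris pH 8.0 buffer with MgCl2, DTT, Tween-20 and 2.5 ug/ml poly(dI-dC); started with 200 nM TAMRA/BHQ-2 forked duplex and 2 mM ATP. Unwinding read as fluorescence (525/598 nm), two reads 2 h apart.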
BLM helicase inh: qHTS Assay for Inhibitors of Bloom's syndrome helicase (BLM). RecQ-like DNA helicase BLM (Homo sapiens), P54132. recombinant BLM DNA unwinding, fluorescence dequenching. Potency, µM (top dose mostly 56.1 µM), hits mostly inhibitors. 350,000 tested, 0.2% active. AID 2528, 2010; also: nearly all actives have a fitted effect of over 35% in size
TR SRC2 fluor cs: Total Fluorescence Counterscreen for Inhibitors of the Interaction of Thyroid Hormone Receptor and Steroid Receptor Coregulator 2. Potency, µM (top dose mostly 106 µM). TRb/SRC2 Texas Red total fluorescence interference. 280,000 tested, 0.29% active. AID 1479, 2009; active = well fitted curve in either direction with a large enough effect; inconclusive = small, poorly fitted or top-dose-only effect
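Human TRb ligand-binding domain at 0.6 uM with 20 nM Texas Red SRC2 peptide in Tris buffer containing 1 uM T3 and 5% DMSO, incubated with compound 5 h at ambient temperature. Total fluorescence (555/632 nm) calculated as parallel + 2 × perpendicular.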
RECQ1 inh conf: Confirmation qHTS Assay for Inhibitors of RecQ-Like Dna Helicase 1 (RECQ1). shares compounds with RECQ1 inh-1. RECQ1 helicase DNA unwinding, fluorescence. Potency, µM (top dose mostly 229 µM), usual class: inhibitors. 610 tested, 28% active. AID 2708, 2010; also: nearly all actives have a fitted effect of over 45% in size
RECQ1 ADP FP: Counterscreen for RECQ1 Inhibitors: ADP Fluorescence Polarization Displacement Assay; shares compounds with RECQ1 inh-1; 530 tested, 27% active; Potency, µM (series often up to 228 µM), hits mostly inhibitors; ADP fluorescence polarization displacement counterscreen; also: nearly all actives have a fitted effect of over 45% in size
RECQ1 inh-2: Confirmation qHTS Assay for Inhibitors of RecQ-Like Dna Helicase 1 (RECQ1) - Round 2 Cherry Picks. shares compounds with RECQ1 inh-1. recombinant RECQ1 DNA unwinding, red fluorescence. Potency, µM (series often up to 119 µM), most hits filed as inhibitors. 1,100 tested, 15% active. AID 504841, 2011; also: nearly all actives have a fitted effect of over 50% in size
A number is an active result; – = inactive; ? = inconclusive; · = no result shown; ! = repeats disagree. Unless noted, calls follow the shape of the dose curve; as a rule, active = well fitted curve in the direction sought with a large enough effect; inconclusive = small, poorly fitted or top-dose-only effect, or another doubt; inactive = no such curve, though single readings can be large; an effect the other way counts as inactive or inconclusive.

SMILES	TRb SRC2 PPI	RECQ1 inh-1	BLM helicase inh	TR SRC2 fluor cs	RECQ1 inh-2	others
CC1COC2=C1C(=O)C(=O)c1c2ccc2c1CCCC2(C)C (stereo unspecified)	–	13µM!	?	–	·	RECQ1 inh conf=100µM;RECQ1 ADP FP=28µM
COc1cc2c(cc1OC)C(c1c(O)n(CCc3ccccc3)c(=S)[nH]c1=O)NCC2 (stereo unspecified)	–	?	–	–	?
CCOC(=O)c1ccc(N=Cc2c(O)n(-c3ccc(OC)cc3)c(=S)[nH]c2=O)cc1	–	–	–	–	·
C[C@H]1COC2=C1C(=O)C(=O)c1c2ccc2c1CCCC2(C)C	?	?	–	–	·
COC(=O)c1sccc1S(=O)(=O)NC(=O)Nc1nc(C)nc(OC)n1	–	·	·	–	·
CCOC(=O)c1ccc(N=Cc2c(O)n(-c3ccccc3F)c(=S)[nH]c2=O)cc1	–	32µM	–	–	–
C1=Cc2cccc3cccc1c23	–	·	·	–	·
CCCCC/C=C\C/C=C\C/C=C\C/C=C\CCCC(=O)NCc1ccoc1	–	11µM	?	–	?
